Assay outcomes (PubChem)
Marburg entry: inhibitors of Marburg virus binding or entry into cells; Potency, µM (titrated, usually from 49.2 µM), for the others: at the top dose activity change, negative = inhibition, usual class: inhibitors; 18,000 compounds, 6.5% hits; AID 720532; Marburg virus pseudotype entry/binding inhibition, cell-based
LASV entry inh: Lassa virus entry inhibition | Potency, µM (doses to about 49.2 µM), without a hit: top-dose activity change, negative = inhibition, usual class: inhibitors | 18,000 compounds, 4.1% hits | Lassa virus pseudotyped entry inhibition, cell-based qHTS
Active calls of the source: *; ! = a repeat was not active; [ ] = dose if it differs, or a comment. Shown are actives, neighbours in structure and some others; about 8% of the full set was active somewhere. Calls follow the shape of the full dose curve; tested in HEK293 cells. % is scaled to controls: 0 for no effect and ±100 for the full control effect; potency is read from the fitted curve at half-maximal effect.

What do the screens show for `COc1cccc(C(=O)NCc2nc(-c3cccc(NC(=O)c4ccoc4C)c3)oc2C)c1OC`?
Marburg entry: inconclusive; LASV entry inh: 17.8µM*

What do the screens show for `COC(=O)CC(Oc1c(C)n(C)c2ccccc2c1=O)c1ccccc1` (configuration not stated)?
Marburg entry: -4.7%[8.59 µM]; LASV entry inh: -6.0%[8.59 µM]

What do the screens show for `C=CC(C1=CC(=O)C(OC)=C(OC)C1=O)c1ccccc1` (configuration not stated)?
Marburg entry: 14.1µM*; LASV entry inh: inconclusive

How did COC(=O)[C@@]12Cc3ccccc3[C@H]1C[C@H](C)[C@@H](C)N2C(=O)C(F)(F)F do in these assays?
Marburg entry: 3.2%[8.59 µM]; LASV entry inh: -3.0%[8.59 µM]

Results for O[N+]1=CC=CCC1=S.On1ccccc1=S.[Zn] ?
Marburg entry: 4.47µM*; LASV entry inh: 3.55µM*

How did Cc1ccccc1C(=O)N1CCc2c(cnc(C)c2CNC(=O)c2ccc3c(c2)OCO3)C1 do in these assays?
Marburg entry: -15.4%; LASV entry inh: -6.9%

How did COC(=O)c1ccccc1O do in these assays?
Marburg entry: -10.5%; LASV entry inh: -6.3%

Results for CCN1C(=O)NC(c2ccco2)C(C(=O)OC)=C1C (configuration not stated) ?
Marburg entry: 5.1%[8.59 µM]; LASV entry inh: -19.7%[8.59 µM]

How did CCCN(CCC)C1CCc2cccc(O)c2C1 (configuration not stated) do in these assays?
Marburg entry: 22.4µM*; LASV entry inh: 31.6µM*

How did CN1CCN(CCc2ccc(Cl)c(Cl)c2)CC1 do in these assays?
Marburg entry: 17.8µM*!; LASV entry inh: inconclusive

How did C=C1CC[C@H](O)CC1=C/C=C1\CCC[C@]2(C)[C@@H]([C@H](C)CC[C@@H](O)C(C)(C)O)CC[C@@H]12 do in these assays?
Marburg entry: 1.9%; LASV entry inh: 15.8µM*

What do the screens show for `CN(C)C(=O)OC1=C(c2ccccc2)Sc2ccccc2-n2cccc21`?
Marburg entry: -18.0%; LASV entry inh: inconclusive

What do the screens show for `COc1c(C=O)c(O)cc2c1C(=O)c1ccccc1C2=O`?
Marburg entry: 7.5%; LASV entry inh: -4.8%

What do the screens show for `Cc1cccc(C)c1Nc1oc(-c2ccccc2)nc1C(C)(C)C`?
Marburg entry: 1.6%[8.59 µM]; LASV entry inh: 16.6%[8.59 µM]

What do the screens show for `O=S1(=O)CCSCCN1Cc1ccc(F)cc1F`?
Marburg entry: 23.4%; LASV entry inh: 17.7%

What do the screens show for `CC[C@]1(O)CC(O[C@@H]2CC(N(C)C)C(O)C(C)O2)c2c(cc3c(c2O)C(=O)c2c(O)ccc(O)c2C3=O)C1C(=O)OC` (some centres not stated)?
Marburg entry: inconclusive; LASV entry inh: -2.7%

What do the screens show for `COC(=O)C1C2CC(C)C(c3ccccc32)N1C(=O)C(F)(F)F` (configuration not stated)?
Marburg entry: inconclusive; LASV entry inh: -9.3%[8.59 µM]

Results for Cc1ccccc1Nc1oc(-c2ccccc2)nc1C=Cc1ccccc1 ?
Marburg entry: -21.3%[8.59 µM]; LASV entry inh: 9.6%[8.59 µM]

Results for CNCCCN1c2ccccc2CCc2ccccc21 ?
Marburg entry: 7.94µM*; LASV entry inh: inconclusive

What do the screens show for `COC(=O)CC1C(C)(C)C(OC(C)=O)C2[C@H](OC(C)=O)[C@]34O[C@]2(O)[C@]1(C)C3CC[C@]1(C)C4=CC(=O)OC1c1ccoc1` (some centres not stated)?
Marburg entry: 7.94µM*; LASV entry inh: inconclusive

How did CC(=O)NNC(=O)N1Cc2ccccc2Oc2ccc(Cl)cc21 do in these assays?
Marburg entry: 4.9%; LASV entry inh: -11.1%

Results for CC(C)(C)NC[C@H](O)COc1cccc2[nH]c(C#N)cc12 ?
Marburg entry: -12.9%; LASV entry inh: -3.1%

Results for CS(=O)(=O)Nc1ccc(N=Cc2c(O)[nH]c3ccccc23)cc1 ?
Marburg entry: 130.7%; LASV entry inh: 83.1%

Results for CCCCCC(=O)N1C[C@@H](n2cc(-c3ccc(F)cc3)nn2)[C@H](O)C[C@H]1c1ccc(C)cc1 ?
Marburg entry: inconclusive; LASV entry inh: -9.6%

Results for Cc1nc(Nc2ncc(C(=O)Nc3c(C)cccc3Cl)s2)cc(N2CCN(CCO)CC2)n1 ?
Marburg entry: 12.6µM*; LASV entry inh: inconclusive

How did Fc1ccc(-c2nn3ncccc3c2-c2ccnc(Nc3ccc4c(c3)OCCO4)n2)cc1 do in these assays?
Marburg entry: 0.888µM*; LASV entry inh: inconclusive

Results for COc1ccc(O[C@H]2C=C[C@@H](c3ccccc3)O[C@H]2COC(=O)CCC(C)=NO[C@H](C)c2cn([C@@H]3COC[C@@H]3O)nn2)cc1 ?
Marburg entry: -3.3%[8.59 µM]

Results for C=CC[C@@H]1C=C[C@H](ON=C(C)CCN2CCc3nc(CC)c(CC)cc3C2)[C@H](CO)O1 ?
Marburg entry: inconclusive; LASV entry inh: -29.4%[8.59 µM]

How did Oc1cc2c(cc1O)[C@@H]1c3ccc(O)c(O)c3OC[C@]1(O)C2 do in these assays?
Marburg entry: 5.62µM*; LASV entry inh: -19.8%

Results for COc1ccc(C[C@H](N)C(=O)N[C@H]2[C@@H](O)[C@H](n3cnc4c(N(C)C)ncnc43)O[C@@H]2CO)cc1 ?
Marburg entry: 3.98µM*; LASV entry inh: 4.47µM*

Results for C=CC(C1=CC(=O)C(OC)=CC1=O)c1ccc(OC)cc1 (configuration not stated) ?
Marburg entry: inconclusive; LASV entry inh: 2.4%

Results for COc1ccc(CCN(C)CCCC(C#N)(c2cc(OC)c(OC)c(OC)c2)C(C)C)cc1OC (configuration not stated) ?
Marburg entry: 31.6µM*; LASV entry inh: -10.1%

Results for CCCC[C@]12Cc3c(ccc4ccccc34)[C@H](O1)c1c(cc(C)oc1=O)O2 ?
Marburg entry: 34.3%[8.59 µM]; LASV entry inh: 4.8%[8.59 µM]

Results for COP(=S)(OC)Oc1ccc(S(N)(=O)=O)cc1 ?
Marburg entry: -5.0%; LASV entry inh: -17.8%

What do the screens show for `Cc1ccc(C(=O)Nc2ccc(S(=O)(=O)O)c3cc(S(=O)(=O)O)cc(S(=O)(=O)O)c23)cc1NC(=O)c1cccc(NC(=O)Nc2cccc(C(=O)Nc3cc(C(=O)Nc4ccc(S(=O)(=O)O)c5cc(S(=O)(=O)O)cc(S(=O)(=O)O)c45)ccc3C)c2)c1`?
Marburg entry: 3.15µM*!; LASV entry inh: -22.6%
